The values below come from PubChem BioAssay (EPA / NIEHS).

Experiment [1] addresses Retinoic acid receptor alpha (Homo sapiens) (UniProt P10276). The experiment in a line: ATG_RARa_TRANS: Attagene TRANS-FACTORIAL HepG2 Assay for human Retinoic Acid Receptor alpha (RARa) (AID 2283005; active means hit-call score of the fitted dose curve at least 0.9, where 1 is the maximum). The essentials: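 HepG2 transiently transfected with multiplex GAL4-UAS reporter units including a human RARa–GAL4 chimera; 24 h compound exposure. Reporter mRNA quantified by RT-PCR, 6-FAM labeling and capillary electrophoresis; gain of signal versus DMSO.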

The target of experiment [2] is human Retinoic Acid Receptor gamma (RARg), RARG (gene 5916) (UniProt P13631). The experiment in a line: ATG_RARg_TRANS: Attagene TRANS-FACTORIAL HepG2 Assay for human Retinoic Acid Receptor gamma (RARg) (AID 2283009; active means hit-call score of the fitted dose curve at least 0.9, where 1 is the maximum). The essentials: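 Readout: reporter transcript levels via RT-PCR, 6-FAM primer-extension labelling, HpaI digestion and capillary electrophoresis. Cells: HepG2 carrying transfected RARg-GAL4 chimera plus UAS reporter set. Dosing 24 h; DMSO negative control.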
Sequence of human Retinoic Acid Receptor gamma (RARg), RARG (gene 5916) (P13631 whole entry, looked up, the tested form may be a part): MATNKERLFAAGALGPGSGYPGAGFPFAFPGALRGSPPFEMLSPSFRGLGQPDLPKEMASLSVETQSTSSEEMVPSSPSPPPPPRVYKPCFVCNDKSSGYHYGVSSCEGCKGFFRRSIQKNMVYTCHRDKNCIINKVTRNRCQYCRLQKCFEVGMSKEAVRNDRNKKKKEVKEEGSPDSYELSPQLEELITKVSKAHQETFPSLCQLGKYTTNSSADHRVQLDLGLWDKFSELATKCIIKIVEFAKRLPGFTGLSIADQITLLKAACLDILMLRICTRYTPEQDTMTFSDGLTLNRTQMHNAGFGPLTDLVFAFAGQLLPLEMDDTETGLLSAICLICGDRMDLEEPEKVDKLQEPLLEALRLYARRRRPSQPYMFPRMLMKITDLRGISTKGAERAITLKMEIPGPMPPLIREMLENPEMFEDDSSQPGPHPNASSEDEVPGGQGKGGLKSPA

Read-out in experiment [3]: Tumor necrosis factor (Homo sapiens) (UniProt P01375)
Kind of experiment: BSK_BT_xTNFa: BioMAP Diversity Plus: BT Assay for Tumor necrosis factor alpha (TNF-alpha) Biomarker Activity (AID 2284230). Particulars: primary human B cells with PBMC. In outline:
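B cells with PBMC in co-culture, dosed and sampled at 24 h; secreted TNF-alpha measured by Luminex xMAP bead assay. Activity fitted in the gain direction against DMSO as negative control and baseline.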

Read-out in experiment [4]: Vascular cell adhesion molecule 1 (VCAM1), VCAM1 (gene 7412)
Kind of experiment: BSK_MyoF_VCAM1: BioMAP Diversity Plus: MyoF Assay for Vascular cell adhesion molecule 1 (VCAM1) Biomarker Activity (AID 2284231). The settings on record: primary human lung fibroblasts. The essentials:
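Primary human lung fibroblasts were dosed with test chemical for 24 h, then cell-surface VCAM-1 was measured by ELISA. Activity was fitted in the positive direction against DMSO as negative control and baseline.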

Read-out in experiment [5]: Collagen I, COL1A1 (gene 1277)
The experiment in a line: BSK_MyoF_CollagenI: BioMAP Diversity Plus: MyoF Assay for Collagen I Biomarker Activity (AID 2284238). Particulars: primary human lung fibroblasts. The essentials: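 Human lung fibroblasts were exposed to test chemical for 24 h, then Collagen I was quantified by ELISA. Activity was fitted in the increasing direction against DMSO as the negative control and baseline.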

Read-out in experiment [6]: Interleukin 17F (IL17F), IL17F (gene 112744)
The experiment in a line: BSK_BT_xIL17F: BioMAP Diversity Plus: BT Assay for Interleukin 17F (IL17F) Biomarker Activity (AID 2284243). The settings on record: primary human B cells with PBMC. The essentials: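 B cell/PBMC co-culture (human primary), 24 h compound exposure; sIL-17F by Luminex xMAP; gain-of-signal fit vs DMSO baseline.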

Read-out in experiment [7]: Actin alpha 1 (ACTA1), ACTA1 (gene 58)
Kind of experiment: BSK_MyoF_ACTA1: BioMAP Diversity Plus: MyoF Assay for Actin alpha 1 (ACTA1) Biomarker Activity (AID 2284244). Particulars: primary human lung fibroblasts. In outline:
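ELISA read-out of a-SMA in primary human lung fibroblast cultures, 24 h post-dosing. Activity scored in the positive direction versus DMSO baseline.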

Read-out in experiment [8]: Basic fibroblast growth factor (bFGF), FGF2 (gene 2247)
The experiment in a line: BSK_MyoF_bFGF: BioMAP Diversity Plus: MyoF Assay for Basic fibroblast growth factor (bFGF) Biomarker Activity (AID 2284246). The settings on record: primary human lung fibroblasts. The essentials: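 Primary human lung fibroblast culture, 24 h compound exposure; ELISA read-out of bFGF. Positive-direction fit vs DMSO baseline. Cytotoxicity: SRB stain (0.1% SRB, 10% TCA fixation, 560 nm) in parallel wells.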

Read-out in experiment [9]: Interleukin-8 (IL8), CXCL8 (gene 3576)
Kind of experiment: BSK_MyoF_IL8: BioMAP Diversity Plus: MyoF Assay for Interleukin-8 (IL8) Biomarker Activity (AID 2284261). The settings on record: primary human lung fibroblasts. The essentials: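 ELISA read-out of IL-8 from primary human lung fibroblasts, 24 h post-dose; positive-direction curve fitting relative to DMSO vehicle baseline.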

The nature of experiment [10]: BSK_MyoF_SRB: Viability Assessment in the BioMAP Diversity Plus: MyoF Assay (AID 2284267).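 Further: total protein by SRB absorbance in parallel cultures as cytotoxicity measure; cells assessed 24 h after compound addition.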 The settings on record: primary human lung fibroblasts. In outline: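 Lung fibroblast cultures, 24 h post-dose; fix 10% TCA, stain 0.1% SRB, read 560 nm. Signal = total protein as cytotoxicity measure; fitted relative to DMSO negative control.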
For experiment [11], the target named is human RAR-related Orphan Receptor gamma (RORg), RORC (gene 6097) (UniProt P51449). The experiment in a line: ATG_RORg_TRANS: Attagene TRANS-FACTORIAL HepG2 Assay for human RAR-related Orphan Receptor gamma (RORg) (AID 2283011; active means hit-call score of the fitted dose curve at least 0.9, where 1 is the maximum). The essentials: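 Readout: reporter transcript induction (RT-PCR, fluorescent primer extension, capillary electrophoresis) after 24 h compound exposure of transiently transfected HepG2 cells carrying a RORg-Gal4 chimera and GAL4-UAS reporters; DMSO served as baseline, with increasing signal fitted.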
Sequence of human RAR-related Orphan Receptor gamma (RORg), RORC (gene 6097) (P51449 whole entry, looked up, the tested form may be a part): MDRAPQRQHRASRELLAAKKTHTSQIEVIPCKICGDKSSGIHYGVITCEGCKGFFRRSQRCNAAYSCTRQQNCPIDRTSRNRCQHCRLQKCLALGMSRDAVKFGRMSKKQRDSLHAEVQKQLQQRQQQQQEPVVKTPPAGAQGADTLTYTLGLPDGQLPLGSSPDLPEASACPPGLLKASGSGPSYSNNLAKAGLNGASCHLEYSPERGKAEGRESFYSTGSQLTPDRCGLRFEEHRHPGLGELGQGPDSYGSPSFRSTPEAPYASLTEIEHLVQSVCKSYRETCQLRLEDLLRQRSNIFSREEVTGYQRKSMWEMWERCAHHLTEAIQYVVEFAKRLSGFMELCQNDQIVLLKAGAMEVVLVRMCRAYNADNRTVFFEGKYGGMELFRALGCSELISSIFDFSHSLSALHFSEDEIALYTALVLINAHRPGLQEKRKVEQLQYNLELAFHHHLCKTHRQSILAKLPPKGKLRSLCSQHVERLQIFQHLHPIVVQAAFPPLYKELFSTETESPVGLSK

The target of experiment [12] is human Phosphodiesterase 10 (PDE10), PDE10A (gene 10846) (UniProt Q9Y233). Kind of experiment: NVS_ENZ_hPDE10: NovaScreen (NVS) Enzymatic Assay for human Phosphodiesterase 10 (PDE10) (AID 2283195; active means hit-call score of the fitted dose curve at least 0.9, where 1 is the maximum). In outline: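 Biochemical single-readout PDE10A assay, cell-free, extracted protein. Compounds first screened at 25 uM in duplicate, hits then titrated to 50 uM max. Activity measured after 1 h; loss-of-signal fitted against DMSO negative control.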
Sequence of human Phosphodiesterase 10 (PDE10), PDE10A (gene 10846) (Q9Y233 whole entry, looked up): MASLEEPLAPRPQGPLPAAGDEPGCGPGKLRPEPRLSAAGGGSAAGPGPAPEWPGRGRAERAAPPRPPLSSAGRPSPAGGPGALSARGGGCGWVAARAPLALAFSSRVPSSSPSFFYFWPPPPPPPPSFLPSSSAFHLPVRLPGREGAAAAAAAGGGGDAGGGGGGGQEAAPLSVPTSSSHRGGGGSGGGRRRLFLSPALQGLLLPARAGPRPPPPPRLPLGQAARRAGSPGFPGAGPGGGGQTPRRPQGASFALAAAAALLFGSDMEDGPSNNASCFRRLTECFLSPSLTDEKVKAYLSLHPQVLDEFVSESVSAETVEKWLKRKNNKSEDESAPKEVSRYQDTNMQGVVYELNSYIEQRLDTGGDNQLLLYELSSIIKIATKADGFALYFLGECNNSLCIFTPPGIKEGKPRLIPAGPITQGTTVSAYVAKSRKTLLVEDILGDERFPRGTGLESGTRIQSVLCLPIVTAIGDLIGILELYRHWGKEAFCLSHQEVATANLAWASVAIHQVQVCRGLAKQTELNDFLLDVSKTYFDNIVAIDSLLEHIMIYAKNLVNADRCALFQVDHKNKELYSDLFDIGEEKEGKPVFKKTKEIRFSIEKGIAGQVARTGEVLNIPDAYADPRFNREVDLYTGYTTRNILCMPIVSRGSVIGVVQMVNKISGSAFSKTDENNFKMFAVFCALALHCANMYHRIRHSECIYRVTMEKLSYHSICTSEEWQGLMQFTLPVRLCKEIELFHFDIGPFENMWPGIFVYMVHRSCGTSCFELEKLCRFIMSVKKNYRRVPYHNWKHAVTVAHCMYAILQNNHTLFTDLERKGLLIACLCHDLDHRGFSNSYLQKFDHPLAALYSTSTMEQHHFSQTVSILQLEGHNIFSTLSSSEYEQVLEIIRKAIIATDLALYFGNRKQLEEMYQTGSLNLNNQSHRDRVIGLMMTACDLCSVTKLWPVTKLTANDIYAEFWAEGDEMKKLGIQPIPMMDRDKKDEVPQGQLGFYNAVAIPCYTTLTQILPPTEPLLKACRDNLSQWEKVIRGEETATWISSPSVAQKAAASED

Experiment [13] can be described thus: CEETOX_H295R_MTT_cell_viability: Viability Assessment in the CeeTox HT-H295R MTT Assay (AID 2283718).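 Further: curve fitted both ways so AC50 may mark viability loss or gain.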 In outline:
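Human H295R adrenal cells, prestimulated 48 h with 10 uM forskolin, were exposed 48 h to chemicals in 0.1% DMSO. Viability was measured in the same wells by MTT (0.5 mg/ml, 4 h, 37 C), absorbance 570/650 nm, as percent of controls.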

Experiment [14] is described as follows: CCTE_Deisenroth_AIME_384WELL_CTox_Inactive: Cytotoxicity Assessment (CTOX) in CCTE's 384-well Estrogen Receptor Transactivation Assay without AIME metabolic competence (metabolism negative), Deisenroth Lab (AID 2284039; active means hit-call score of the fitted dose curve at least 0.9, where 1 is the maximum;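 further: cell viability via live-cell protease substrate cleaved to fluorescent probe; cells exposed 24 h to medium preincubated 2 h with alginate-water beads without S9; loss of fluorescence signal means loss of viability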). In outline:
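VM7Luc4E2 cells, metabolism-negative arm: test chemicals (0.002–200 uM, 10 points) pre-incubated 2 h with alginate-water microspheres, then medium transferred to cells for 24 h. Viability read as protease-substrate cleavage to fluorescent probe; loss-of-signal, bidirectional fitting.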

Experiment [15] addresses human Retinoic Acid Receptor beta (RARb), RARB (gene 5915) (UniProt P10826). The experiment in a line: ATG_RARb_TRANS: Attagene TRANS-FACTORIAL HepG2 Assay for human Retinoic Acid Receptor beta (AID 2283004; active means hit-call score of the fitted dose curve at least 0.9, where 1 is the maximum). In outline: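 HepG2 cells transiently transfected with multiplexed GAL4-UAS reporter units expressing chimeric NR–Gal4 fusions; 24 h compound exposure. Reporter mRNA quantified by RT-PCR, 6-FAM labelling, HpaI digestion and capillary electrophoresis; gain-of-signal fitted against DMSO baseline.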

Experiment [16] in a line: CCTE_Harrill_HTTr_CellCount_MCF7: CCTE's Cell Proliferation Assessment for the High-Throughput Transcriptomics (HTTr) Platform, Harrill Lab (AID 2284012; active means hit-call score of the fitted dose curve at least 0.9, where 1 is the maximum;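 further: count of Hoechst-stained nuclei per well by high-content imaging in MCF-7 cells; cells exposed to compound for six hours; intended direction is loss of nuclei count meaning fewer cells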). In outline: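 Readout: Hoechst nuclear count by high-content imaging. MCF-7, 8-point dilution series, 6 h exposure. Bidirectional fit vs DMSO baseline.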
Experiment [17] concerns the target rat Thyrotropin Releasing Hormone Receptor (TRH), Trhr (gene 25570) (UniProt Q01717). The experiment in a line: NVS_GPCR_rTRH: NovaScreen (NVS) G Protein-Coupled Receptor Assay for rat Thyrotropin Releasing Hormone Receptor (TRH) (AID 2283329; active means hit-call score of the fitted dose curve at least 0.9, where 1 is the maximum;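 further: hit means lower bound tracer signal versus DMSO baseline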). In outline:
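Rat forebrain membranes; radioligand displacement at TRH receptor by filter-based scintillation counting, read 4 h after dosing. Duplicate single-point screen at 25 uM, actives rerun in concentration series; loss of signal relative to DMSO.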

In experiment [18] the test system is Thyroperoxidase (TPO), gene 54314. Kind of experiment: CCTE_Simmons_AUR_rTPO: CCTE's Amplex UltraRed Assay for Thyroperoxidase (TPO) Inhibition, Simmons Lab (AID 2283662; active means hit-call score of the fitted dose curve at least 0.9, where 1 is the maximum;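 further: potency for loss of signal meaning inhibition of peroxidase activity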). In outline: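 Rat thyroid microsomes (5 ug protein) with 25 uM Amplex UltraRed and 300 uM H2O2 in 200 mM phosphate buffer, 30 min at 37C in dark; fluorescence 544/590 nm. Eight concentrations, 5 nM–87.5 uM final, 0.5% DMSO, triplicate biological replicates.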

Experiment [19] can be described thus: CCTE_Simmons_CellTiterGLO_HEK293T: Viability Assessment in CCTE's Assays for Thyroperoxidase (TPO) Inhibition, Simmons Lab (AID 2283665; active means hit-call score of the fitted dose curve at least 0.9, where 1 is the maximum). The essentials:
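Luminescent ATP readout (CellTiter-Glo, 20 min at room temperature) after 24 hr exposure of HEK293T cells to 5 nM–87.5 uM final compound; signal loss relative to DMSO vehicle indicated cytotoxicity; dichlone titrated as positive control.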

The target of experiment [20] is Luciferin 4-monooxygenase (Photinus pyralis) (UniProt P08659). The experiment in a line: CCTE_Simmons_QuantiLum_inhib_2: CCTE's Firefly Luciferase Inhibition Assay, Simmons Lab (AID 2283767; active means hit-call score of the fitted dose curve at least 0.9, where 1 is the maximum). The essentials: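 Cell-free QuantiLum luciferase, 5 ng/well; compounds 5 nM–87.5 uM final, 8 conc, 0.5% DMSO; 30 min, 37C, dark. Detection reagent (150 uM D-luciferin, 147 uM dATP, CoA, DTT, pH 7.8 final) injected per well, kinetic luminescence. Triplicate biological replicates.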
Sequence of Luciferin 4-monooxygenase (Photinus pyralis) (P08659 whole entry, looked up): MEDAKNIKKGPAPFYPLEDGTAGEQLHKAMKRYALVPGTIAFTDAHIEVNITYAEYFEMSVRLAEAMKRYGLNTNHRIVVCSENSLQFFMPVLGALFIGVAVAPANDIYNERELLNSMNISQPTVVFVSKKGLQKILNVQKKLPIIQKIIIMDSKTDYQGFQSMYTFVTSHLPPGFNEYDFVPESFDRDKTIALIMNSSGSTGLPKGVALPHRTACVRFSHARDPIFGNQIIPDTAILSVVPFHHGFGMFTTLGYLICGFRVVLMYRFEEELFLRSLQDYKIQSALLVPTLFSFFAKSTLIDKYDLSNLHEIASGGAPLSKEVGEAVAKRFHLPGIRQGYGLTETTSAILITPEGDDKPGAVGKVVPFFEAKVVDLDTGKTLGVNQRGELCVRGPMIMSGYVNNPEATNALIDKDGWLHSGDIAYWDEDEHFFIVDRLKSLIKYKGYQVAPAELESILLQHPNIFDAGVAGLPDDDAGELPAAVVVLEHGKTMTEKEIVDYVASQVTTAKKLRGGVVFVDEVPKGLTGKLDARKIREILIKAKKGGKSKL

Several values for one entry are separate records, joined by “and”; a condition that tells them apart may be missing. Identical values can stand only once. Inconclusive results are not listed. Activity calls are given as the source filed them. How the source made its calls, unless noted: active means hit-call score of the fitted dose curve at least 0.9, where 1 is the maximum; inactive means score below 0.9.

Sequence of Tumor necrosis factor (Homo sapiens) (P01375 whole entry, looked up): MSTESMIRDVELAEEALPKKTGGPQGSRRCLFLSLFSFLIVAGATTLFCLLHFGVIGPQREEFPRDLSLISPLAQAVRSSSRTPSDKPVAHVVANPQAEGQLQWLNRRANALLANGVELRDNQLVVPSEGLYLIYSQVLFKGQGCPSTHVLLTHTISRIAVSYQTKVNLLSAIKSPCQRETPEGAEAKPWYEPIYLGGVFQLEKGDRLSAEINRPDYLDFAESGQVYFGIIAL
Sequence of human Retinoic Acid Receptor beta (RARb), RARB (gene 5915) (P10826 whole entry, looked up, the tested form may be a part): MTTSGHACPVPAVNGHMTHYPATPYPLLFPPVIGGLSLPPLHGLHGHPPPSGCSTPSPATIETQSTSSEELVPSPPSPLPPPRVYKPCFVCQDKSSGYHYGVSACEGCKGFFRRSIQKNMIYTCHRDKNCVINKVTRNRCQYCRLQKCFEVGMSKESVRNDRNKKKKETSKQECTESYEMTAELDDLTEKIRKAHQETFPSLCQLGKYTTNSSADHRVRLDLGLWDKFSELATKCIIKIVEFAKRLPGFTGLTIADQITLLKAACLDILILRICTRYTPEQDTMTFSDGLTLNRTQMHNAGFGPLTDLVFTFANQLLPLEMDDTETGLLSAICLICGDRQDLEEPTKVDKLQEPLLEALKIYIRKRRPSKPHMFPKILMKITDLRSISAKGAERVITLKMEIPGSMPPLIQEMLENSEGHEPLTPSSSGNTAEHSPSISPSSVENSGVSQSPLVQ
Sequence of Retinoic acid receptor alpha (Homo sapiens) (P10276 whole entry, looked up, the tested form may be a part): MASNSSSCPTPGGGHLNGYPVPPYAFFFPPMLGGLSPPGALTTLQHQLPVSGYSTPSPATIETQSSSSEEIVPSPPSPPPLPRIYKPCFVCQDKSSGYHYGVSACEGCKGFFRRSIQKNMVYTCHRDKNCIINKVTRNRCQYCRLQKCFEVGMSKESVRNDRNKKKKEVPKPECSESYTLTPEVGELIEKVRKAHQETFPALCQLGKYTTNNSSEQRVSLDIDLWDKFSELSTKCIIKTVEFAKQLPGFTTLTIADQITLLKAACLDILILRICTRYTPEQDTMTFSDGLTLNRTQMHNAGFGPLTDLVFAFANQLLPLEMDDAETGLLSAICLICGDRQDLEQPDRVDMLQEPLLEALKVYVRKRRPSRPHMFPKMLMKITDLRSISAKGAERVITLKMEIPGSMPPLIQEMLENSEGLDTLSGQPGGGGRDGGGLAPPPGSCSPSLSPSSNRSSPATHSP
Sequence of rat Thyrotropin Releasing Hormone Receptor (TRH), Trhr (gene 25570) (Q01717 whole entry, looked up): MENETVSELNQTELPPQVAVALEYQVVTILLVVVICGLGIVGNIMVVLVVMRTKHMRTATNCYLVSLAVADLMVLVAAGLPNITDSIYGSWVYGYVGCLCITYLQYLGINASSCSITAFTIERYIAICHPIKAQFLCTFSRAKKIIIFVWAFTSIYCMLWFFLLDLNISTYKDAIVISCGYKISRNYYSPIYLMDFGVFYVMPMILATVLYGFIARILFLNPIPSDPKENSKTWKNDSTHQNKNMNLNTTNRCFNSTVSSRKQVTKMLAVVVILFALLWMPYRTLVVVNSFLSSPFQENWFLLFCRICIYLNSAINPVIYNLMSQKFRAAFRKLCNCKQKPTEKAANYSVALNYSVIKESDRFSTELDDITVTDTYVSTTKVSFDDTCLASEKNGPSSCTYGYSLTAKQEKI

For `O=S(=O)(c1ccccc1)c1ccccc1`, the outcome in experiment [1], in experiment [2], in experiment [3], in experiment [4], in experiment [5] and in experiment [6] was inactive. Besides, the result in experiment [7], in [8], in [9] and in experiment [10] was inactive.
On to `N#CCCCl`, for which the result in experiment [1] was inactive.
Take `COC(C)(C)CCC[C@H](C)C/C=C/C(C)=C/C(=O)OC(C)C`: the molecule was classed as inactive in experiment [11], in [12], in experiment [5], in experiment [8], in experiment [9] and in [10]. The AC50 in experiment [3] was 32.5 µM (active); in [4], 27.1 µM (active); in experiment [6], 24.4 µM (active); in [7], 30.9 µM (active).
Consider `Cc1cc(C)c(C2=C(OC(=O)CC(C)(C)C)C3(CCCC3)OC2=O)c(C)c1`, for which the concentration at half-maximal activity (AC50) in [13] is 93.1 µM (active). The outcome in experiment [14] was inactive.
Take `Nc1ccc(-c2ccc(N)c(N)c2)cc1N`: the result in experiment [1], in experiment [11], in experiment [3], in experiment [5], in experiment [8] and in experiment [9] was inactive. In experiment [10], the outcome was inactive. The concentration at half-maximal activity (AC50) in [12] was 6.79 µM (active); in experiment [4], 20 µM (active); in [6] it was 23.6 µM (active); in experiment [7], 20 µM (active).
Take `COC(=O)COc1ccc(Cl)cc1Cl`: the molecule was classed as inactive in experiment [11].
`CC[N+](=O)[O-]`: the molecule was classed as inactive in [15].
`BrCBr`: the outcome in experiment [11] was inactive.
Consider `c1cc(OCC2CO2)ccc1Cc1ccc(OCC2CO2)cc1` (stereo not drawn), for which the molecule was classed as inactive in experiment [11] and in experiment [16].
On to `Cc1ncc(C[n+]2csc(CCO)c2C)c(N)n1`, for which the molecule was classed as inactive in experiment [12].
For `CC(C)CCCCCCCOP(=O)(Oc1ccccc1)Oc1ccccc1`, the concentration at half-maximal activity (AC50) is 31.3 µM (active) in experiment [3]; 8.84 µM (active) in [4]; 8.57 µM (active) in [5]; 25.5 µM (active) in experiment [6]; 8.22 µM (active) in experiment [7]; 20 µM (active) in experiment [8]. Moreover, the values for the AC50 in [9] and in experiment [10] were 5.07 µM (active) and 11.3 µM (active), respectively.
Take `C=CC(=O)OC`: the molecule was classed as inactive in experiment [11] and in [12].
For `COC(=O)c1ccccc1S(=O)(=O)NC(=O)Nc1nc(C)cc(C)n1`, the call in experiment [15] and in experiment [2] was inactive.
As to `O=C(O)CCCc1ccc(N(CCCl)CCCl)cc1`, the molecule was classed as inactive in experiment [16], in [5], in experiment [7], in experiment [8], in [9] and in experiment [10]. Besides, the AC50 in experiment [3] is 23.6 µM (active) and 20 µM (active); in experiment [4] it was 24.4 µM (active) and 30.1 µM (active); in experiment [6], 20 µM (active) and 15.2 µM (active).
Turning to `CNC(=N[N+](=O)[O-])NCC1CCOC1` (stereo not drawn), the outcome in experiment [11] and in experiment [17] was inactive.
Regarding `CC(C)(O)C#N`, the molecule was classed as inactive in experiment [15], in experiment [1], in experiment [2], in experiment [19] and in experiment [20]. Moreover, the AC50 in experiment [18] was 36.7 µM (active).
In the case of `O=C1C=CC(=O)C=C1`, the molecule was called inactive in experiment [16]. Besides, the AC50 in experiment [3] is 24 µM (active) and 33.1 µM (active); in experiment [4], 34 µM (active) and 29.6 µM (active); in experiment [5] it was 31.8 µM (active) and 25.3 µM (active); in experiment [6] it was 29.2 µM (active); in experiment [7], 30.9 µM (active) and 20 µM (active); in experiment [8] it was 34.7 µM (active) and 30.6 µM (active). The half-maximal activity concentration (AC50) was 9.01 µM (active) and 4.78 µM (active) in [9]; 30.6 µM (active) and 29 µM (active) in [10].
